{"source": "PubChem BioAssay (NCATS)", "note": "Inconclusive results are not listed. Where a call stands in place of a potency, no number is given. Activity calls are given as the source filed them. Calls follow the shape of the dose curve; as a rule, active = well fitted cell-killing curve with a large enough effect; inconclusive = small, poorly fitted or top-dose-only effect; inactive = no such curve, though single readings can be large or run the other way. Potency is read from the fitted curve at half-maximal effect."}
{"assay": "qHTS of pediatric cancer cell lines to identify multiple opportunities for drug repurposing: Primary screen for SJ-GBM2 cells (AID 1347091)", "conditions": "SJ-GBM2 viability, CellTiter-Glo luminescence, 48 h; series mostly up to 46 µM", "from_the_text": "Drug repurposing or repositioning has been offered as a strategy for drug development in oncology programs. This approach has special potential for childhood cancers and other rare or orphan diseases, where the expected return on new drug development has been a disincentive to pharmaceuticals.\nIn this project we exploit the poly-pharmacology of drugs to discover new indications via phenotypic screening of a panel of 19 well-characterized cell lines derived from solid tumors seen in children and adolescents. The goal is to identify approved drugs with previously unrecognized anticancer properties that has the potential to reveal new mechanisms and biological processes involved in carcinogenesis or drug resistance. We employed a titration-based paradigm (quantitative high-throughput screening or qHTS), where all compounds were tested at multiple concentrations for their effect on cell viability. Concentration-response curves (CRCs) were derived directly from the primary screen, and both potency and efficacy values were used to identify compounds with robust bioactivity profiles. We screened the NIH Chemical Genomics Center (NCGC) Pharmaceutical Collection (NPC) and Mechanism Interrogation Plate (MIPE) small molecule collections of approved and investigational compounds against these cell lines; and measured metabolically active cells after 48 hours of compound treatment as a proxy for cell viability.\nAssay Submitter: Nathalia J. Martinez, National Center for Advancing Translational Sciences, National Institutes of Health, Rockville, MD, USA; email: natalia.martinez@nih.gov\n[1] Shen, M et al. Quantitative high-throughput phenotypic screening of pediatric cancer cell lines identifies multiple opportunities for drug repurposing. Oncotarget 2017 Dec 19;9(4):4758-4772. PMID 29435139.\nThe cells were obtained from University of North Carolina (UNC), Pediatric Preclinical Testing Program (PPT), and Coriell Institute (CI).\nqHTS cell viability assay:\nCells were assayed in growth media at a density of 500-1,000 cells/well. Five microliters of cells were dispensed into 1,536-well, white, solid-bottom, TC-treated plates (Greiner Bio One) using a multidrop dispenser and incubated at 37 degrees C, 5% CO2, under a humidified atmosphere for 5 hours. Twenty-three nanoliters of compounds and controls (neutral control DMSO or positive control bortezomib at final concentration of 2.3 µM) were subsequently transferred by Kalypsys pintool. For primary screens, the MIPE collection was tested at 11-point dilutions (final concentrations range from 0.78 nM to 46 µM) and the NPC collection at 8-point dilutions (final concentrations range from 0.59 nM to 46 µM). Compounds tested in follow-up screens were assayed at 11-point dilutions. Cells were incubated for 48 hours, followed by addition of 3 uL of CellTiter-Glo (Promega). After a 15 min incubation at room temperature, samples were analyzed for luminescence intensity using a ViewLux High-throughput CCD imager equipped with clear filters."}
{"compound": "Nc1nc2ccccc2n1Cc1ccc(F)cc1", "Potency": "inactive"}
{"compound": "CN(C(=O)C(Cl)Cl)c1ccc(OC(=O)c2ccco2)cc1", "Potency": "inactive"}
{"compound": "Cc1ncc(CO)c(CO)c1O", "Potency": "inactive"}
{"compound": "Cc1cnc(NS(=O)(=O)c2ccc(N)cc2)nc1", "Potency": "inactive"}
{"compound": "O=C(CCCCC(=O)Nc1c(I)cc(I)c(C(=O)O)c1I)Nc1c(I)cc(I)c(C(=O)O)c1I", "Potency": "inactive"}
{"compound": "NCC(=O)O", "Potency": "inactive"}
{"compound": "CC(=O)Nc1c(I)c(NC(C)=O)c(I)c(C(=O)O)c1I", "Potency": "inactive"}
{"compound": "Cc1cc(CCCOc2c(C)cc(-c3noc(C(F)(F)F)n3)cc2C)on1", "Potency": "inactive"}
{"compound": "CN1N=C(C(N)=O)CCC1=O", "Potency": "inactive"}
{"compound": "COCCOCC(OC)OC", "Potency": "inactive"}
{"compound": "Clc1ccc2c(c1)Nc1ccccc1S2", "Potency": "inactive"}
{"compound": "CCCC(=O)Nc1ccc(O)c(C(C)=O)c1", "Potency": "inactive"}
{"compound": "O=C(c1cc(O)c(O)c(O)c1)c1ccc(O)c(O)c1O", "Potency": "inactive"}
{"compound": "CCCCCCCCCCCCCC[N+](C)(C)C", "Potency": "11.9 µM (active)"}
{"compound": "CC(C)C(=O)Nc1cccc(C2CN3CCSC3=N2)c1", "note": "(stereo not given)", "Potency": "inactive"}
{"compound": "CC(C)(C)c1ccc(C(=O)CCCCl)cc1", "Potency": "inactive"}
{"compound": "CCOC(=O)NNc1nncc2ccccc12", "Potency": "inactive"}
{"compound": "COc1cc(S(N)(=O)=O)cc(C(=O)O)c1OC", "Potency": "inactive"}
{"compound": "CCCN(CCC)C(=O)C(CCC(=O)OCCCN1CCN(CCOC(=O)Cc2c(C)n(C(=O)c3ccc(Cl)cc3)c3ccc(OC)cc23)CC1)NC(=O)c1ccccc1", "note": "(stereo not given)", "Potency": "18.8 µM (active)"}
{"compound": "O=C(Oc1ccccc1)c1ccccc1O", "Potency": "inactive"}
{"compound": "CCOc1ccccc1OCC1CNCCO1", "note": "(stereo not given)", "Potency": "inactive"}
{"compound": "Cc1cccc(C)c1NC(=O)c1ccc(N)cc1", "Potency": "inactive"}
{"compound": "O=C(O)C1CCC1", "Potency": "inactive"}
{"compound": "Nc1ncnc2nc[nH]c12", "Potency": "inactive"}
{"compound": "Cc1nc2n(c(=O)c1CCN1CCC(C(=O)c3ccc(F)cc3)CC1)CCS2", "Potency": "inactive"}
{"compound": "Nc1nc(=O)n([C@@H]2O[C@H](CO)[C@@H](O)[C@@H]2F)cc1I", "Potency": "inactive"}
{"compound": "Cc1cc(=O)oc2cc(O[C@@H]3SC[C@@H](O)[C@H](O)[C@H]3O)ccc12", "Potency": "inactive"}
{"compound": "O=C(OCC(COC(=O)c1cccnc1)(COC(=O)c1cccnc1)COC(=O)c1cccnc1)c1cccnc1", "Potency": "inactive"}
{"compound": "CC[N+]1(CC)CCC(=C(c2ccccc2)c2ccccc2)C1C", "note": "(stereo not given)", "Potency": "inactive"}
{"compound": "Cc1ccccc1C(=O)N1CC/C(=N\\OS(=O)(=O)O)c2ccc(Cl)cc21", "Potency": "inactive"}
{"compound": "Nc1ccc(C(=O)N2CC3CC(CN(Cc4ccccc4)C3)C2)cc1", "Potency": "inactive"}
{"compound": "COc1ccc([C@@H]2Sc3ccccc3NC(=O)[C@@H]2O)cc1", "Potency": "7.5 µM (active)"}
{"compound": "Nc1ccc([N+](=O)[O-])c(C(F)(F)F)c1", "Potency": "inactive"}
{"compound": "CCOC(=O)c1ccc(OCCN2C[C@H](O)[C@@H](O)[C@H](O)[C@H]2CO)cc1", "Potency": "inactive"}
{"compound": "CC1(C)O[C@@H]2C[C@H]3[C@@H]4C[C@H](F)C5=CC(=O)C=C[C@]5(C)[C@@]4(F)[C@@H](O)C[C@]3(C)[C@]2(C(=O)CO)O1", "Potency": "inactive"}
{"compound": "CC(C)OP(=O)(CP(=O)(OC(C)C)OC(C)C)OC(C)C", "Potency": "inactive"}
{"compound": "CC[C@@]1(O)C(=O)OCc2c1cc1n(c2=O)Cc2c-1nc1ccccc1c2/C=N/OC(C)(C)C", "Potency": "0.0266 µM (active)"}
{"compound": "CCCCN(CCN(CCCC)C(=O)N1CCOCC1)C(=O)N1CCOCC1", "Potency": "inactive"}
{"compound": "COc1ccc(OC(=O)N(CC(=O)O)Cc2ccc(OCCc3nc(-c4ccccc4)oc3C)cc2)cc1", "Potency": "inactive"}
{"compound": "Cc1[nH]cnc1-c1ccc(Cl)cc1", "Potency": "inactive"}
